# Assay results: PubChem BioAssay (NCATS)
# Where “and” joins values, the source holds several entries; their conditions need not be identical. Identical values can stand only once. Records with an inconclusive call do not appear. Some compounds were tested as several samples or in several runs, with calls that do not always agree. Values without a mark were called inactive. Calls of active or inactive are those of the source. Calls come from the whole dose curve; as a rule, active = well fitted inhibition curve with a large enough effect; inconclusive = small, poorly fitted or top-dose-only effect; inactive = flat fitted curve, though single readings scatter.
# Test: Drug repurposing screens with cells derived from glioblastoma tumor samples (AID 1345199); note: nearly all actives have a fitted effect of over 40% in size
# Conditions: GBM patient neurospheres viability, ATP luminescence, 48 h
# Description: CD133+ cells were isolated from GBM patient biopsies and cultured as neurospheres. Neurospheres from four patients were used to screen the NCATS pharmaceutical collection (NPC) library of approved drugs and bioactive compounds. […] The neurospheres were incubated with drugs for 48 hours in 1536-well format, then assayed with an ATP content cell viability assay. […] These hits were cherry picked to confirm activity in the four original GBM lines screened plus three other slower growing GMB lines (unable to yield enough cells for a full primary screen). Variable activities of the confirmed primary hits in the different GBM patient lines were observed. The patient line 206 responded to the greatest number of compounds and line 923 responded to the least amount of active compounds.
# [1] = at 45.9 µM (top of the series), tumour line B
# [2] = at 45.9 µM (top of the series), tumour line D
# [3] = at 46.1 µM (top of the series), tumour line C
# [4] = at 46 µM (top of the series), tumour line A
# % is set by controls: 0 for no effect and ±100 for the full control effect; potency is the fitted concentration of half-maximal effect.
compound,measurement,setting,value
O=C(c1ccccc1)c1ccc2n1CCC2C(=O)O (configuration not stated),"activity, negative = cell killing","at 20 µM (top of the series), tumour line C",0.506%
same,"activity, negative = cell killing","at 21.2 µM (top of the series), tumour line B",-13.1%
same,"activity, negative = cell killing","at 21.2 µM (top of the series), tumour line D",-2.23%
same,"activity, negative = cell killing","at 21.3 µM (top of the series), tumour line A",-11%
same,"activity, negative = cell killing",[1],-9.76%
same,"activity, negative = cell killing",[2],-4.33%
same,"activity, negative = cell killing",[3],-1.4%
CC(C)c1nc(CN(C)C(=O)N[C@H](C(=O)N[C@@H](Cc2ccccc2)C[C@H](O)[C@H](Cc2ccccc2)NC(=O)OCc2cncs2)C(C)C)cs1,"activity, negative = cell killing",[1],-7.95% and -4.95%
same,"activity, negative = cell killing",[2],-23.9% and -23.8%
same,"activity, negative = cell killing",[3],-26.2% and -16%
same,Potency,tumour line A,17.8 µM (active)
CCC(C)(Oc1ccc(C2(c3ccc(OC(C)(CC)C(=O)O)cc3)CCCCC2)cc1)C(=O)O (configuration not stated),"activity, negative = cell killing",[1],-15.2%
same,"activity, negative = cell killing",[2],-12.5%
same,"activity, negative = cell killing",[4],-6.69%
same,"activity, negative = cell killing",[3],-24.8%
Cc1c(OCC(F)(F)F)ccnc1CS(=O)c1nc2ccccc2[nH]1 (configuration not stated),"activity, negative = cell killing",[1],-26%
same,Potency,tumour line A,10 µM (active)
CNC[C@H](O)c1ccc(O)c(O)c1,"activity, negative = cell killing",[1],-6.05%
same,"activity, negative = cell killing",[2],-9.08%
same,"activity, negative = cell killing",[4],-12.1%
same,"activity, negative = cell killing",[3],-9.48%
Cc1ncc([N+](=O)[O-])n1CC(C)O (configuration not stated),"activity, negative = cell killing",[1],-7.1%
same,"activity, negative = cell killing",[2],3.12%
same,"activity, negative = cell killing",[4],-20.2%
same,"activity, negative = cell killing",[3],-8.86%
N[C@@H](Cc1cc(I)c(Oc2cc(I)c(O)c(I)c2)c(I)c1)C(=O)O,"activity, negative = cell killing",[1],-5.58%
same,"activity, negative = cell killing",[2],-1.99%
same,"activity, negative = cell killing",[3],-6.06%
C[Se]CCC(N)C(=O)O (configuration not stated),"activity, negative = cell killing",[1],-7.06%
same,"activity, negative = cell killing",[2],3.7%
same,"activity, negative = cell killing",[4],-13.2%
same,"activity, negative = cell killing",[3],5.25%
O=C(O)CCNC(=O)c1ccc(N=Nc2ccc(O)c(C(=O)O)c2)cc1,"activity, negative = cell killing",[1],-6.99%
same,"activity, negative = cell killing",[2],-11.2%
same,"activity, negative = cell killing",[4],-28%
same,"activity, negative = cell killing",[3],-6.53%
Nc1ccn([C@@H]2O[C@H](CO)[C@@H](O)C2O)c(=O)n1 (some centres not stated),"activity, negative = cell killing",[2],-14.9%
same,"activity, negative = cell killing",[3],-25.6%
same,Potency,tumour line A,7.08 µM (active)
CCCCC(CC)COC(=O)C(C#N)=C(c1ccccc1)c1ccccc1 (configuration not stated),"activity, negative = cell killing",[3],-18.1%
same,Potency,tumour line A,7.08 µM (active)
same,Potency,tumour line D,10 µM (active)
